From PubChem BioAssay (NCATS)
Records with an inconclusive call do not appear. The source made the active and inactive calls. The call rests on the fitted dose curve; in most records, active means well fitted cell-killing curve with a large enough effect; inconclusive means small, poorly fitted or top-dose-only effect, or effect the other way; inactive means flat fitted curve, though single readings scatter. Where a SMILES comes first, the peptide text is derived from it. [ ]: non-standard residue; d: D form. ξ: configuration not given here. ξTyr(βOH) = NC(C(=O)O)C(O)c1ccc(O)cc1

Columns and labels:
Assay in all cases: Primary qHTS to identify gynecologic anti-cancer compounds using libraries of approved drugs and bioactive compounds (AID 1345084); further: nearly all actives have a fitted effect of over 55% in size
C33A = conditions: Gynecologic cancer cell panel viability, ATPlite luminescence, 48 h; series mostly up to 57.5 µM
Procedure, shortened: (§1)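 Measured: luminescence after ATPlite addition (15 min, RT). Exposure: 48 h, 37 C, 5% CO2.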

CAOV3 = conditions: Gynecologic cancer cell panel viability, ATPlite luminescence, 48 h; series mostly up to 57.5 µM
Procedure, shortened: as §1

CASKI = conditions: Gynecologic cancer cell panel viability, ATPlite luminescence, 48 h; series mostly up to 57.5 µM
Procedure, shortened: as §1

Es-2 = conditions: Gynecologic cancer cell panel viability, ATPlite luminescence, 48 h; series mostly up to 57.5 µM
Procedure, shortened: as §1

HeLa = conditions: Gynecologic cancer cell panel viability, ATPlite luminescence, 48 h; series mostly up to 57.5 µM
Procedure, shortened: as §1

Hek293T = conditions: Gynecologic cancer cell panel viability, ATPlite luminescence, 48 h, control line for the selectivity index; series mostly up to 57.5 µM
Procedure, shortened: as §1

JEG-3 = conditions: Gynecologic cancer cell panel viability, ATPlite luminescence, 48 h; series mostly up to 57.5 µM
Procedure, shortened: as §1

OV90 = conditions: Gynecologic cancer cell panel viability, ATPlite luminescence, 48 h; series mostly up to 57.5 µM
Procedure, shortened: as §1

PA-1 = conditions: Gynecologic cancer cell panel viability, ATPlite luminescence, 48 h; series mostly up to 57.5 µM
Procedure, shortened: as §1

SKOV3 = conditions: Gynecologic cancer cell panel viability, ATPlite luminescence, 48 h; series mostly up to 57.5 µM
Procedure, shortened: as §1

Tov112D = conditions: Gynecologic cancer cell panel viability, ATPlite luminescence, 48 h; series mostly up to 57.5 µM
Procedure, shortened: as §1

Tov-21-G = conditions: Gynecologic cancer cell panel viability, ATPlite luminescence, 48 h; series mostly up to 57.5 µM
Procedure, shortened: as §1

Measured: Potency

COC(=O)CCC1(C)C(C(C)(C)O)C(O)CC2(C)Oc3c(C)c4c(c(OC)c3CC21)C(=O)OC4 (stereo unspecified)
not listed: Tov-21-G
inactive: all other assays above

COc1ccccc1CN[C@H]1CCCN[C@H]1c1ccccc1
inactive: all assays above

CC1=CC(=O)CC(C)(C)C1CCC(C)O[C@@H]1O[C@H](CO)[C@@H](O)[C@H](O)[C@H]1O (stereo partly specified)
inactive: all assays above

COc1ccc(CCc2nc3cc(-c4c(C)noc4C)ccc3n2C[C@H](C)N2CCOCC2)cc1Cl
inactive: all assays above

C=C(CCO)C(=O)OCC1OCC(OC(=O)C(=C)CCO[C@@H]2O[C@H](CO)[C@@H](O)[C@H](O)[C@H]2O)C(O)C1O (stereo partly specified)
inactive: all assays above

CCC(C)C(N)C(=O)NCCN1CCOCC1 (stereo unspecified)
inactive: all assays above

COc1ccc(C2(O)c3ccccc3NC(=O)C2OC)cc1 (stereo unspecified)
inactive: all assays above

CC(C)c1ccc2c(c1)CCC1[C@](C)(C(=O)O)CCC[C@]21C (stereo partly specified)
inactive: all assays above

C[C@]12CCC[C@](C)(C(=O)O)C1CCC13CC(CO)C(CCC12)C3 (stereo partly specified)
inactive: all assays above

Cc1sc(C)c(C(=O)NC2(c3ccc(C(=O)O)cc3)CC2)c1Cc1ccc(C(F)(F)F)cc1
inactive: all assays above

O=C(/C=C/c1ccc(O)cc1)OC[C@@]1(O)C=C[C@@H]2C(C(=O)O)=CO[C@@H](O[C@@H]3O[C@H](CO)[C@@H](O)[C@H](O)[C@H]3O)[C@@H]21
inactive: all assays above

CC(C)=C1CC2[C@](C)(CC[C@@H](OC(=O)C3(C)OC3C)[C@@]2(C)O)CC1=O (stereo partly specified)
inactive: all assays above

N#Cc1cccc(-c2nc(-c3cccnc3)no2)c1
inactive: all assays above

O=C(O)/C=C/c1ccc2occc2c1O[C@@H]1O[C@H](CO)[C@@H](O)[C@H](O)[C@H]1O
inactive: all assays above

C/C=C/C=C/C(O)=C1/C(=O)[C@]2(C)C(=O)[C@@](C)(O)[C@H]1[C@H]([C@@]1(C)OC(=O)C(C)=C1O)[C@H]2C(=O)CC/C=C/C
inactive: all assays above

CC(C)(O)[C@@H]1CC[C@]2(CO)[C@@H](O)CC[C@](C)(O)[C@H]2[C@@H]1O[C@@H]1O[C@H](CO)[C@@H](O)[C@H](O)[C@H]1O
inactive: all assays above

C=C1CC[C@@H]2[C@](C)(CO)[C@H](O[C@@H]3O[C@H](CO)[C@@H](O)[C@H](O)[C@H]3O)CC[C@@]2(C)[C@@H]1C/C=C1/C(=O)OC[C@H]1O
inactive: all assays above

CC1(C)CC[C@]2(C(=O)O[C@@H]3O[C@H](CO)[C@@H](O)[C@H](O)[C@H]3O)CC[C@]3(C)C(=CCC4[C@@]5(C)C[C@@H](O)[C@H](O)[C@@](C)(CO)C5[C@H](O)C[C@]43C)C2[C@@H]1O (stereo partly specified)
inactive: all assays above

Cc1ccc(Cl)cc1N(CC(=O)Nc1c(F)cccc1F)S(C)(=O)=O
inactive: all assays above

COc1ccc(CC(NC(C)=O)C(=O)O)cc1 (stereo unspecified)
inactive: all assays above

CC/C=C\CC1C(CC(=O)O)CCC1OC1OC(CO)C(O)C(O)C1O (stereo unspecified)
not listed: SKOV3
inactive: all other assays above

C=C1C(O)C(OC(=O)c2ccccc2)C2C(C)(C(=O)O)CCCC2(C)C1CC/C(C)=C\CO (stereo unspecified)
not listed: SKOV3
inactive: all other assays above

COc1cc(Nc2ccc([N+](=O)[O-])cc2C(=O)O)cc2ccccc12
not listed: SKOV3
inactive: all other assays above

CC(C)C1NC(=O)CNC(=O)C2CCCN2C(=O)C(Cc2c[nH]c3ccccc23)NC(=O)CNC(=O)C(C(O)c2ccc(O)cc2)NC(=O)CNC1=O (stereo unspecified) (cyclo(G[ξTyr(βOH)]GWPGV); configuration not given here)
not listed: SKOV3
inactive: all other assays above

C=C(CO)C(=O)O[C@H]1C[C@@]23O[C@@H]2CC/C(=C/[C@H]2OC(=O)C(=C)[C@H]12)CO[C@H]3O
not listed: SKOV3
inactive: all other assays above

O=C(O)c1ccnc2cc(-c3nc4ccccc4n3CCN3CCCCC3)sc12
not listed: SKOV3
inactive: all other assays above

O=C1NC(=O)/C(=C/c2cccc(C(F)(F)F)c2)S1
not listed: SKOV3
inactive: all other assays above
